According to PubChem BioAssay (NCATS):
Inconclusive results are not listed. The source made the active and inactive calls. The call rests on the fitted dose curve; in most records, active means well fitted curve in the direction sought with a large enough effect; inconclusive means small, poorly fitted or top-dose-only effect, or another doubt; inactive means no such curve, though single readings can be large; an effect the other way counts as inactive or inconclusive. Numbered stars: 1 amine (or outer) side, 2 acyl side, 3 side chain; on linkers, the order of the positions; unused ones are H or OH. Bridge positions count the residues as written; N and C are the ends. Square brackets hold non-standard residues; d marks the D form. Peptide text beside a SMILES is read from it. * marks the point of attachment. ξ: configuration not given here. ΔAla(Z-3-ureido) = NC(=O)N/C=C(\N)C(=O)O; X2 = NC1=NC(O)CC(C(N[*:1])C(=O)[*:2])N1; ξβ3hOrn = NCCCC(N)CC(=O)*; Dap = NC[CH](N)C(=O)O

Legend:
[1] = qHTS for Inhibitors of Plasmodium falciparum (7G8) proliferation (AID 504316); further: nearly all actives have a fitted effect of over 65% in size; further: potency means the concentration at half of the fitted maximal effect
Method in brief: (§1)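 Erythrocytes infected with P. falciparum line (0.3% parasitemia, 2.5% hematocrit final) incubated with compounds 72 h at 37 °C, 5% CO2; SYBR Green lysis buffer added, fluorescence read next day. Normalized to 0.29 uM artemisinin and DMSO.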

[2] = qHTS for Inhibitors of Plasmodium falciparum (CP250) proliferation (AID 504320);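 further: plate controls were DMSO vehicle for no effect and 0.29 µM artemisinin control for full effect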
Method in brief: as §1

[3] = qHTS for Inhibitors of Plasmodium falciparum (HB3) proliferation (AID 504318); further: nearly all actives have a fitted effect of over 60% in size; further: potency means the concentration at half of the fitted maximal effect
Method in brief: as §1

[4] = qHTS for Inhibitors of Plasmodium falciparum (GB4) proliferation (AID 504315);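 further: 0% = DMSO vehicle and -100% = 0.29 µM artemisinin control; nearly all actives have a fitted effect of over 50% in size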
Method in brief: as §1

[5] = biological target: Ubiquitin carboxyl-terminal hydrolase 1 (Homo sapiens) (UniProt O94782); assay: Inhibitors of USP1/UAF1: Pilot qHTS (AID 504865);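 further: rhodamine fluorescence freed from ubiquitin-rhodamine substrate followed over time; top concentration of the series differs between compounds; on the % scale 0 is the no-effect control and ±100 the full control effect; nearly all actives have a fitted effect of over 35% in size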
Chain of Ubiquitin carboxyl-terminal hydrolase 1 (Homo sapiens) (O94782 whole entry, looked up): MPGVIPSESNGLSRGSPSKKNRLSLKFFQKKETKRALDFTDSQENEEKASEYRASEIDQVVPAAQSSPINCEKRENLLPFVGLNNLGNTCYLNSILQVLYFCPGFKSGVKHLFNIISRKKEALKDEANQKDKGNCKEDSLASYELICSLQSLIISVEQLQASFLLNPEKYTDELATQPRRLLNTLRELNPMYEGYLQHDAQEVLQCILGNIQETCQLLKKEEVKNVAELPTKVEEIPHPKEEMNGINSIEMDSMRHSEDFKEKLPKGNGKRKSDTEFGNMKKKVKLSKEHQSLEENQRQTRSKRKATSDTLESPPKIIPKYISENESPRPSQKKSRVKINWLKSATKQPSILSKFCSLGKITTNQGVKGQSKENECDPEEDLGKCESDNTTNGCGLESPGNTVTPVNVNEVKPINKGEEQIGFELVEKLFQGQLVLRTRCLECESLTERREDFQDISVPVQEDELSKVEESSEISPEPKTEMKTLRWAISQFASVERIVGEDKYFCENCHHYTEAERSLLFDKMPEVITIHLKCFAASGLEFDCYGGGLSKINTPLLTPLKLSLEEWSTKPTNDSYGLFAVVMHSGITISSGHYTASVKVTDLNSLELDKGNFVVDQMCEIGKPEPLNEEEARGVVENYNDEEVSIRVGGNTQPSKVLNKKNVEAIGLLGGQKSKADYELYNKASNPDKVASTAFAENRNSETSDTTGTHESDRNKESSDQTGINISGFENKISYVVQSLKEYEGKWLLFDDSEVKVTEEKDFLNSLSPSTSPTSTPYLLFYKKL
Method in brief: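 In 50mM HEPES pH 7.8 containing 0.5mM EDTA, 1mM TCEP, 0.1 mg/ml BSA and 0.01% Tween-20, 1nM USP1/UAF1 is exposed to compound for 15 min, then Ub-Rho (150nM final) is added and fluorescence is read over time.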

[6] = biological target: Luciferin 4-monooxygenase (Photinus pyralis) (UniProt P08659); assay: Biochemical firefly luciferase enzyme assay for NPC (AID 624030); further: nearly all actives have a fitted effect of over 70% in size; further: potency means the concentration at half of the fitted maximal effect
Chain of Luciferin 4-monooxygenase (Photinus pyralis) (P08659 whole entry, looked up): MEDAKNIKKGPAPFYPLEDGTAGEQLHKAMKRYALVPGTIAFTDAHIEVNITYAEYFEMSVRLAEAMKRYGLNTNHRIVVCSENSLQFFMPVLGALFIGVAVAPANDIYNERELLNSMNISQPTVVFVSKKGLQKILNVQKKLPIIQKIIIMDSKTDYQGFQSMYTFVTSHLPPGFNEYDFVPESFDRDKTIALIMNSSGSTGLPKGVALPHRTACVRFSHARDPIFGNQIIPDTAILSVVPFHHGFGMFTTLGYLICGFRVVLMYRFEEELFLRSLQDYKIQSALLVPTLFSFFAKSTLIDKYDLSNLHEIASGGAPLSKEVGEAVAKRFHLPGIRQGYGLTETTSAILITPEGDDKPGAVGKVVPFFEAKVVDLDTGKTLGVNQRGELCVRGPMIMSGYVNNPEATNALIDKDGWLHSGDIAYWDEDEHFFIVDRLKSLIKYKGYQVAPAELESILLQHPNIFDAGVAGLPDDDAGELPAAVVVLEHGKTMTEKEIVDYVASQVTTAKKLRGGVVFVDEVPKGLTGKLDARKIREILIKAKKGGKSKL
Method in brief: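 Direct inhibition of firefly luciferase enzyme (10 nM final, 50 mM Tris Acetate) assessed by luminescence within 5 minutes. Percent activity scaled between DMSO and PTC124 positive control, with concentration-effect curves classified by fit quality and response.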

[7] = qHTS profiling for inhibitors of Plasmodium falciparum proliferation (AID 504749);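 further: 0% = DMSO vehicle and full inhibition = artemisinin control; nearly all actives have a fitted effect of over 60% in size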; conditions: P. falciparum in erythrocytes, SYBR Green DNA, 72 h, at 28.7 µM (top of the series)
Method in brief: (§2)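 Three-day growth assay of blood-stage parasites in erythrocytes (0.3% parasitemia, 2.5% hematocrit) at 37 C, 5% CO2, quantified by SYBR Green DNA staining after overnight detergent lysis.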

ATS189 = assay: as above; conditions: P. falciparum in erythrocytes, SYBR Green DNA, 72 h; series mostly up to 28.7 µM
Method in brief: as §2

CP185 = assay: as above; conditions: P. falciparum in erythrocytes, SYBR Green DNA, 72 h; series mostly up to 28.7 µM
Method in brief: as §2

CP201 = assay: as above; conditions: P. falciparum in erythrocytes, SYBR Green DNA, 72 h; series mostly up to 28.7 µM
Method in brief: as §2

CP238 = assay: as above; conditions: P. falciparum in erythrocytes, SYBR Green DNA, 72 h; series mostly up to 28.7 µM
Method in brief: as §2

CP252 = assay: as above; conditions: P. falciparum in erythrocytes, SYBR Green DNA, 72 h; series mostly up to 28.7 µM
Method in brief: as §2

CP265 = assay: as above; conditions: P. falciparum in erythrocytes, SYBR Green DNA, 72 h; series mostly up to 28.7 µM
Method in brief: as §2

CP286 = assay: as above; conditions: P. falciparum in erythrocytes, SYBR Green DNA, 72 h; series mostly up to 28.7 µM
Method in brief: as §2

CP305 = assay: as above; conditions: P. falciparum in erythrocytes, SYBR Green DNA, 72 h; series mostly up to 28.7 µM
Method in brief: as §2

CP325 = assay: as above; conditions: P. falciparum in erythrocytes, SYBR Green DNA, 72 h; series mostly up to 28.7 µM
Method in brief: as §2

FAB9 = assay: as above; conditions: P. falciparum in erythrocytes, SYBR Green DNA, 72 h; series mostly up to 28.7 µM
Method in brief: as §2

PC15 = assay: as above; conditions: P. falciparum in erythrocytes, SYBR Green DNA, 72 h; series mostly up to 28.7 µM
Method in brief: as §2

PC49 = assay: as above; conditions: P. falciparum in erythrocytes, SYBR Green DNA, 72 h; series mostly up to 28.7 µM
Method in brief: as §2

COc1cc2c(cc1OC)[C@@H]1O[C@](CCCCN3C(=O)c4ccccc4C3=O)(C2)OC2=C1C(=O)CCC2
inactive: Potency [2]
active: Potency [1] 1.69 µM

C[C@H]1Cc2c(COc3ccccc3)nc3c(c2CO1)CN(S(=O)(=O)c1ccc(Cl)c2nonc12)CC3
inactive: Potency [3] | Potency [2]

CCCCCCC#C[C@@H]1C=C[C@H](OC(C)=O)[C@@H](COC(C)=O)O1
inactive: Potency [2]

COC(=O)CCCC1=CC2=C(c3ccccc3)C(=O)C(C)(OC(=O)C3CCCC3)C(=O)C2=CN1CCc1c[nH]c2ccccc12 (configuration not stated)
inactive: Potency [4] | Potency [2]

CCCCc1cc2c(cn1)=C(OC(=O)c1ccc(Cl)nc1)C(C)(OC(=O)CC)C(=O)C=2 (configuration not stated)
inactive: Potency [2]

C[C@@H]1CC[C@H]2C(=O)N(Cc3cccc([N+](=O)[O-])c3)C[C@H](O)CN2[C@@H]1c1ccc(Br)cc1
inactive: Potency [1] | Potency [2]

COC(=O)c1ccccc1S(=O)(=O)N1CCc2nc(-c3ccc(OC)cc3C)c3c(c2C1)CO[C@@H](c1ccccc1)C3
inactive: Potency [2]

COc1ccc(C=CC2=CC3(C)CC2(C)C(c2ccc(OC)cc2)CC3=O)cc1 (configuration not stated)
active: Potency [1] 1.69 µM
inactive: Potency [2]

COc1ccc(-c2nc(-c3ccccc3)c(Nc3ccc4ccccc4c3)o2)cc1
active: Potency [3] 1.69 µM

CCCCS(=O)(=O)N1C2=NC(C(=O)OC)=C(C(=O)OC)[C@@H]3N(Cc4ccccc4)c4ccccc4[C@]23C[C@H]1C(=O)OC
active: Potency [1] 1.51 µM | Potency [3] 2.39 µM

COC(=O)CCC(=O)OC1(C)C(=O)C2=CN(CCc3c[nH]c4ccccc34)C(c3ccc(OC)cc3)=CC2=C(Br)C1=O (configuration not stated)
inactive: Potency [4] | Potency [3] | Potency [2]

O=C1C=CC2(OCCCO2)C(Br)=C1CO
inactive: Potency [1] | Potency [3] | Potency [2]

COc1ccc(/C=C/C(=O)c2cccs2)cc1OC
inactive: Potency [5]

CC1(C)C=Cc2c(cc3occ(-c4ccc5c(c4)OCO5)c(=O)c3c2O)O1
inactive: Potency [5]

CC1CC2C3CCC4=CC(=O)C=C[C@@]4(C)[C@]3(F)C(O)C[C@]2(C)[C@]1(O)C(=O)COP(=O)(O)O (some centres not stated)
inactive: Potency [5] | Potency [6]

CC1CCC2[C@](C)(CO)C(O)CC[C@]2(C)C12CCC(CO)(CCO)O2 (some centres not stated)
inactive: Potency [5]

CC(=O)OC1CCC2(C)C(=CCC3C2CCC2(C)C3C[C@@H]3O[C@]32C(C)=O)C1 (some centres not stated)
inactive: Potency [5]

CC(=O)OCC1=C(C(=O)O)N2C(=O)C(NC(=O)Cc3ccccc3)C2SC1 (configuration not stated)
inactive: Potency [6] | activity, negative = inhibition ([7]; parasite line A) 1.08% | activity, negative = inhibition ([7]; parasite line B) 0.234% | Potency (ATS189) | Potency (CP185) | Potency (CP201) | Potency (CP238) | Potency (CP252) | Potency (CP265) | Potency (CP286) | Potency (CP305) | Potency (CP325) | Potency (FAB9) | Potency (PC15) | Potency (PC49)

CC(C)CC(NC(=O)C(COC(C)(C)C)NC(=O)C(Cc1ccc(O)cc1)NC(=O)C(CO)NC(=O)C(Cc1c[nH]c2ccccc12)NC(=O)C(Cc1cnc[nH]1)NC(=O)C1CCC(=O)N1)C(=O)NC(CCCN=C(N)N)C(=O)N1CCCC1C(=O)NNC(N)=O (configuration not stated)
inactive: Potency [5] | Potency [6] | activity, negative = inhibition ([7]; parasite line A) 11.9% | activity, negative = inhibition ([7]; parasite line B) 5.86% | Potency (ATS189) | Potency (CP185) | Potency (CP201) | Potency (CP238) | Potency (CP252) | Potency (CP265) | Potency (CP286) | Potency (CP305) | Potency (CP325) | Potency (FAB9) | Potency (PC15) | Potency (PC49)

Cc1ccc2oc(-c3ccccc3)cc(=O)c2c1
inactive: Potency [5]

COc1ccc(-c2oc3cc(OC)ccc3c(=O)c2O)cc1
inactive: Potency [5]

NCCCC(N)CC(=O)NC1CNC(=O)C(C2CC(O)N=C(N)N2)NC(=O)/C(=C/NC(N)=O)NC(=O)C(CO)NC(=O)C(CO)NC1=O (stereo not drawn) (ξβ3hOrn-[Dap]SS[ΔAla(Z-3-ureido)][X2]; lactam 1-C; configuration not given here)
inactive: Potency [5] | Potency [6] | activity, negative = inhibition ([7]; parasite line A) 5.91% | activity, negative = inhibition ([7]; parasite line B) 6.39% | Potency (ATS189) | Potency (CP185) | Potency (CP201) | Potency (CP238) | Potency (CP252) | Potency (CP265) | Potency (CP286) | Potency (CP305) | Potency (CP325) | Potency (FAB9) | Potency (PC15) | Potency (PC49)

C[C@H]1O[C@@H](O[C@H]2[C@@H](O)C[C@H](O[C@H]3[C@@H](O)C[C@H](O[C@H]4CC[C@]5(C)C6CC[C@]7(C)[C@@H](C8=CC(=O)OC8)CC[C@]7(O)C6CC[C@@H]5C4)O[C@@H]3C)O[C@@H]2C)C[C@H](O)[C@@H]1O (some centres not stated)
inactive: Potency [5]

COc1ccc2c(=O)c(-c3ccccc3)coc2c1
inactive: Potency [5]

C[N+]1(C)C2CCC1CC(OC(=O)C(O)c1ccccc1)C2 (configuration not stated)
inactive: Potency [5] | Potency [6]

O=C1/C(=C\c2cccs2)CCC/C1=C/c1cccs1
inactive: activity, negative = inhibition ([7]; parasite line A) 0.948% | activity, negative = inhibition ([7]; parasite line B) 10.7% | Potency (ATS189) | Potency (CP185) | Potency (CP201) | Potency (CP238) | Potency (CP252) | Potency (CP265) | Potency (CP286) | Potency (CP305) | Potency (CP325) | Potency (FAB9) | Potency (PC15) | Potency (PC49)
active: Potency [6] 5.73 µM

O=C(/C=C/c1ccc(O)cc1)c1c(O)cc(O)cc1O
inactive: Potency [5]
